Results on 31 molecules are retold here after PubChem BioAssay AID602127 (Broad Institute, 2011).

Measured potencies and affinities stand elsewhere. Active and inactive are the calls of the source.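 The calls were made as follows: active = every repeat test judged active, meaning a falling signal with potency within twice the top valid dose; inconclusive = repeat tests disagree on the call; inactive = every repeat test inactive, including signal moving upward.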

The target of the assay is Cyclin-dependent kinase 2 (Homo sapiens) (UniProt P24941). Briefly: CDK2 kinase inhibitors, off-target check, dose response, selectivity assay for Dyrk1A inhibitor project, biochemical, cherry-picked samples (AID 602127). Particulars: CDK2/cyclin A kinase, ADP-Glo luminescence, 60 min; series mostly up to 10 µM; activity change, negative = inhibition: at the top concentration. (In general: ADP-Glo turns the ADP formed in a reaction into a luminescent signal.)
As to `Clc1ccc(CNc2nccc(-c3ccc4c(c3)OCCO4)n2)cc1Cl`, the “activity change, negative = inhibition” value is 2.63% (inactive). For `c1csc(CCNc2ncnc3ccc(-c4ccc5c(c4)OCO5)cc23)c1`, the “activity change, negative = inhibition” value is -13.2% (inactive). Take `CC(=O)Nc1ccc(SCc2ncc(-c3ccccc3)o2)cc1`: the “activity change, negative = inhibition” value was -20.5% (inactive). For the molecule `Clc1ccc(CNc2cc(-c3ccc4c(c3)OCO4)ncn2)cc1`, the “activity change, negative = inhibition” value is -8.27% (inactive). With `Clc1cc(Cl)cc(CNc2cc(-c3ccc4c(c3)OCO4)ncn2)c1`, the “activity change, negative = inhibition” value was -6.93% (inactive). `Cc1noc(NS(=O)(=O)c2ccc(NC(=O)c3oc4ccc(F)cc4c3C)cc2)c1C`: the “activity change, negative = inhibition” value is -7.63% (inactive). Regarding `CN(Cc1cccs1)c1ncnc2ccc(-c3ccc4c(c3)OCO4)cc12`, the “activity change, negative = inhibition” value is -1.32% (inactive). On to `COc1ccc(-c2cc(NCCc3ccncc3)n3ncnc3n2)cc1`, for which the “activity change, negative = inhibition” value was -20.4% (inactive).

On to `CC(=O)Nc1cccc(NC(=O)c2cc3ccccc3o2)c1`, for which the “activity change, negative = inhibition” value is -13.7% (inactive). The same measure for `O=C(CSc1nnnn1-c1ccc(O)cc1)Nc1ccc(N2CCOCC2)c(Cl)c1`: -8.88% (inactive); for `c1coc(CCNc2ncnc3ccc(-c4ccc5c(c4)OCO5)cc23)c1`: 2.36% (inactive). Consider `N#Cc1c(C(F)(F)F)cc(-c2cccc(Cl)c2)[nH]c1=O`, for which the “activity change, negative = inhibition” value was 1.81% (inactive). For the molecule `COc1ccc2c(c1)CCc1c-2n[nH]c1C(=O)O`, the “activity change, negative = inhibition” value was 4.31% (inactive). In the case of `COCCNC(=O)c1ccc2c(c1)nc(C)n2-c1cccc(F)c1`, the “activity change, negative = inhibition” value was 1.17% (inactive).

As for `CN(C)S(=O)(=O)c1ccc(Cl)c(C(=O)Nc2cccc3ncccc23)c1`, the “activity change, negative = inhibition” value was -12.6% (inactive). As to `Fc1cccc(Nc2nc(-c3ccncc3)nc3ccccc23)c1`, the “activity change, negative = inhibition” value was -2.19% (inactive).

Regarding `N#CCSc1nc(Nc2ccc3c(c2)OCO3)c2ccccc2n1`, the “activity change, negative = inhibition” value is -21.3% (inactive).

For `CC(=O)Nc1ccc(Nc2cc(C)nc3c(-c4ccccc4)cnn23)cc1`, the “activity change, negative = inhibition” value was -11.3% (inactive). Regarding `O=C(Nc1nc(-c2ccc3c(c2)OCCO3)cs1)c1ccco1`, the “activity change, negative = inhibition” value was 1.2% (inactive). Turning to `Brc1ccc(CNc2nccc(-c3ccc4c(c3)OCO4)n2)cc1Br`, the “activity change, negative = inhibition” value is 2.82% (inactive). Turning to `CCCNc1ncnc2ccc(-c3ccc4c(c3)OCO4)cc12`, the “activity change, negative = inhibition” value is -5.98% (inactive). For `CCN(Cc1cccs1)c1ncnc2ccc(-c3ccc4c(c3)OCO4)cc12`, the “activity change, negative = inhibition” value was -3.99% (inactive). Consider `COc1cccc(NC(=O)Nc2ccc3c(c2)N(C)C(=O)CS3)c1`, for which the “activity change, negative = inhibition” value was -5.88% (inactive). Turning to `Clc1cc(Cl)cc(CNc2ncncc2-c2ccc3c(c2)OCO3)c1`, the “activity change, negative = inhibition” value is 6.67% (inactive). For the molecule `Clc1ccc(CNc2nccc(-c3ccc4c(c3)OCO4)n2)cc1Cl`, the “activity change, negative = inhibition” value is 2.91% (inactive). The same measure for `c1cc(-c2ccc3c(c2)OCO3)nc(Nc2ccc3c(c2)OCO3)n1`: -2.14% (inactive); for `COc1cc(C(=O)Nc2cccc(-c3nncn3C)c2)cc(OC)c1OC`: -1.46% (inactive); for `CN(C)S(=O)(=O)c1ccc(NC(=O)c2cc3ccccc3o2)cc1`: 3.94% (inactive). In the case of `NC(=O)c1c(NC(=O)c2ccc(N3C(=O)CCC3=O)cc2)sc2c1CCCC2`, the “activity change, negative = inhibition” value is -15.9% (inactive).

Take `COc1cccc(-c2sc3ccccc3c2-c2ccc(OCCN3CCCC3)cc2)c1`: the “activity change, negative = inhibition” value was 1.27% (inactive). For the molecule `Cc1nc(CNc2ncnc3ccc(-c4ccoc4)cc23)cs1`, the “activity change, negative = inhibition” value was 1.03% (inactive).
